Among the data in PubChem BioAssay are cell count values, retold here.

Each structure is given as a SMILES string. Square brackets hold non-standard residues; d marks the D form. Peptide text beside a SMILES is read from it. * marks the point of attachment. Nle = CCCC[C@H](N)C(=O)O; Cbz = O=C(OCc1ccccc1)*; Boc = CC(C)(C)OC(=O)*

The assay in a line: viability loss with induced miR-34 in A549 – imaging, A549 dox-inducible miR-34, nuclei and caspase counts, primary screen (AID 1347080). Also: test concentration not given here. As to conditions: A549 miR-34 inducible, Hoechst nuclei count, 48 h; measured here: total cells without miR-34 induction.
The compound `CCCCCCCC/C=C\CCCCCCCC(=O)OC[C@H](CO)OC(=O)CCCCCCC/C=C\CCCCCCCC` had a cell count of 5170.
`NC(=NCc1ccc(Cl)cc1Cl)NC(=O)c1nc(Cl)c(N)nc1N` displayed a cell count of 1430.
Next, `CN([C@@H](Cc1ccc(OS(=O)(=O)c2cccc3cnccc23)cc1)C(=O)N1CCN(c2ccccc2)CC1)S(=O)(=O)c1cccc2cnccc12`: 5650; `CCCC[C@@H](C=O)NC(=O)[C@H](CC(C)C)NC(=O)[C@H](CC(C)C)NC(C)=O` (Ac-Leu-Leu-[Nle]-aldehyde): 1700.
Turning to `CCC(C)[C@H](NS(=O)(=O)c1cccc2ccccc12)C(=O)N[C@H](C=O)Cc1c[nH]c2ccccc12` (stereo not given in full), the cell count is 3410.
To `CC(C)[C@@H]1NC(=O)[C@H](Cc2ccccc2)NC(=O)[C@@H](CC(=O)O)NC(=O)CNC(=O)[C@H](CCCN=C(N)N)NC1=O` belongs 1280; to `CSCC[C@H](NC(=O)[C@H](Cc1ccccc1)NC[C@@H](NC[C@@H](N)CS)C(C)C)C(=O)O`, 6640; to `CCCCCCCCCC(=O)OC[C@H](CO)OC(=O)CCCCCCCCC`, 5600.
On to `CCC(C)[C@@H](CO[C@@H](Cc1ccccc1)C(=O)N[C@@H](CCS(C)(=O)=O)C(=O)OC(C)C)NC[C@@H](N)CS` (stereo not given in full), for which the cell count is 3700.
Next, `CCCCC[C@@H](O)/C=C/[C@H]1[C@H](C/C=C\CCCC(=O)O)C(=O)C[C@@H]1O`: 5300; `CCCCC[C@@H](O)/C=C/[C@H]1[C@H](C/C=C\CCCC(=O)O)[C@H](O)C[C@@H]1O`: 6050.
Next, `CC1(C)Oc2ccc(C#N)cc2[C@@H](OC2=CC(=O)CC2)[C@@H]1O`: 6400; `CC[C@H]1[C@@H]2C=C[C@@H]3[C@H]4C/C=C\C(=O)NCCC[C@@H]5NC(=O)C(=C5O)C(=O)CC[C@@H]4C[C@@H]3[C@H]2C[C@H]1C`: 324.
For the compound `CCCCC/C=C\C\C=C/C=C/C=C/[C@@H](SC[C@H](N)C(=O)NCC(=O)O)[C@@H](O)CCCC(=O)O`, the cell count turned out to be 6130.
Next, `CCCC[C@@H](C)/C=C(C)/C=C(\C)C(=O)NC1=C[C@@](O)(/C=C/C=C/C=C/C(=O)NC2=C(O)CCC2=O)[C@@H]2O[C@@H]2C1=O`: 1290.
Next, `C=C[C@@]1(C)CC(=O)[C@]2(O)[C@@]3(C)[C@H](O)CCC(C)(C)[C@@H]3[C@H](O)[C@H](OC(C)=O)[C@@]2(C)O1`: 6150; `CCCCCCCCCCCCCCCCOC[C@H](CO)OC(C)=O`: 5340; `CC(C)[C@H](NC(=O)CNC(=O)OC(C)(C)C)C(=O)N[C@H](C=O)C(C)C` (Boc-Gly-Val-Val-aldehyde): 6410.
To `c1ccc(CN(CCN(Cc2ccccn2)Cc2ccccn2)Cc2ccccn2)nc1` belongs 538; to `C=CC1CN2CCC1C[C@@H]2[C@H](O)c1ccnc2ccc(OC)cc12` (stereo not given in full), 5440; to `CCCCCCCCCCCCCCCCCCc1ccc(C(=O)/C=C/C(=O)O)cc1`, 5560.
In turn, `CCCCC[C@H](O)CC(=O)CCc1ccc(O)c(OC)c1` showed a cell count of 5440.
Consider `Nc1ncnc2c1nc(Br)n2C1O[C@H]2COP(=O)(O)O[C@@H]2[C@@H]1O` (stereo not given in full), for which the cell count was 5470.
On to `N#C/C(=C/c1ccc(O)c(O)c1)C(=O)OC/C=C/c1ccccc1`, for which the cell count came to 4020.
To `CCCCC/C=C\C\C=C/C=C/C=C/[C@@H](SC[C@H](N)C(=O)O)[C@@H](O)CCCC(=O)O` belongs 5660.
To `CC(=O)N[C@@H](CC(C)C)C(=O)N[C@@H](CC(C)C)C(=O)N[C@H](C=O)CCCN=C(N)N` belongs 6110; to `O=C[C@@H]1CCCN1C(=O)[C@@H]1CCCN1C(=O)OCc1ccccc1` (Cbz-Pro-Pro-aldehyde), 6040.
Take `CC(=O)OCOC(c1cc([N+](=O)[O-])ccc1Oc1ccc(Br)cc1)P(=O)(OCOC(C)=O)OCOC(C)=O` (stereo not given): the cell count was 2450.
To `C[C@H]([C@H](C)N1CC(=O)NC(=O)C1)N1CC(=O)NC(=O)C1` belongs 2070; to `CCCCC/C=C\C/C=C\CCCCCCCC(=O)O[C@@H](CO)COC(=O)CCCCCCCCCCCCCCCCC`, 6430; to `CC12C=CC(=O)C=C1CCC1C2=CCC2(C)C1CC[C@@H]2C(=O)CN1CCN(c2cc(N3CCCC3)nc(N3CCCC3)n2)CC1` (stereo not given in full), 4470.
Turning to `CCCCCCCCCCCCCCCCOC[C@H](CO)OC`, the cell count is 5500.
To `COC(=O)/C=C/c1ccc(C(=O)NCC(=O)N[C@@H](CCC(=O)OC)C(=O)N[C@@H](CC(C)C)C(N)=O)cc1` belongs 6100; to `NC1=NC2C(N=C(Br)N2C2O[C@H]3COP(=O)(O)O[C@@H]3[C@@H]2O)C(=O)N1` (stereo not given in full), 6620; to `Nc1cc(N2CCCCC2)nc(N)[n+]1OS(=O)(=O)[O-]`, 5870.
